Consider five molecules from PubChem BioAssay.

Molecules are shown by their SMILES. Inconclusive results are not listed. Activity calls are given as the source filed them.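 How the source made its calls, unless noted: active means viability at or under a set limit in both replicates, limit being median viability minus 3 SD (cut at about 48% in these data, passing the limit was not always enough); inconclusive means at or under the limit in just one replicate; inactive means at or above the limit in both replicates.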

A short description of test [1]: Her2 expression decrease, cell viability multiplex – SKBR3 breast tumor cells, AlphaScreen, ATP viability, primary screen (AID 461;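 active means Her2 level under about 52% in both replicate screens, with viability over 70% of control, limit read from the data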;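 on Her2 level: lower value means less Her2 protein in the cells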;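 on viability: percent of carrier control wells set as 100% viability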). Conditions: SKBR3 Her2 protein level, 18-24 h, measured here: SKBR3 viability, ATP luminescence, at 10 µM. (In general: Alpha assays give light when donor and acceptor beads are brought close together.)
The target in test [2] is Receptor tyrosine-protein kinase erbB-2 (Homo sapiens) (UniProt P04626). Described as above. Particulars: 18-24 h, at 10 µM, stronger effect = lower value.
Chain of Receptor tyrosine-protein kinase erbB-2 (Homo sapiens) (P04626 whole entry, looked up): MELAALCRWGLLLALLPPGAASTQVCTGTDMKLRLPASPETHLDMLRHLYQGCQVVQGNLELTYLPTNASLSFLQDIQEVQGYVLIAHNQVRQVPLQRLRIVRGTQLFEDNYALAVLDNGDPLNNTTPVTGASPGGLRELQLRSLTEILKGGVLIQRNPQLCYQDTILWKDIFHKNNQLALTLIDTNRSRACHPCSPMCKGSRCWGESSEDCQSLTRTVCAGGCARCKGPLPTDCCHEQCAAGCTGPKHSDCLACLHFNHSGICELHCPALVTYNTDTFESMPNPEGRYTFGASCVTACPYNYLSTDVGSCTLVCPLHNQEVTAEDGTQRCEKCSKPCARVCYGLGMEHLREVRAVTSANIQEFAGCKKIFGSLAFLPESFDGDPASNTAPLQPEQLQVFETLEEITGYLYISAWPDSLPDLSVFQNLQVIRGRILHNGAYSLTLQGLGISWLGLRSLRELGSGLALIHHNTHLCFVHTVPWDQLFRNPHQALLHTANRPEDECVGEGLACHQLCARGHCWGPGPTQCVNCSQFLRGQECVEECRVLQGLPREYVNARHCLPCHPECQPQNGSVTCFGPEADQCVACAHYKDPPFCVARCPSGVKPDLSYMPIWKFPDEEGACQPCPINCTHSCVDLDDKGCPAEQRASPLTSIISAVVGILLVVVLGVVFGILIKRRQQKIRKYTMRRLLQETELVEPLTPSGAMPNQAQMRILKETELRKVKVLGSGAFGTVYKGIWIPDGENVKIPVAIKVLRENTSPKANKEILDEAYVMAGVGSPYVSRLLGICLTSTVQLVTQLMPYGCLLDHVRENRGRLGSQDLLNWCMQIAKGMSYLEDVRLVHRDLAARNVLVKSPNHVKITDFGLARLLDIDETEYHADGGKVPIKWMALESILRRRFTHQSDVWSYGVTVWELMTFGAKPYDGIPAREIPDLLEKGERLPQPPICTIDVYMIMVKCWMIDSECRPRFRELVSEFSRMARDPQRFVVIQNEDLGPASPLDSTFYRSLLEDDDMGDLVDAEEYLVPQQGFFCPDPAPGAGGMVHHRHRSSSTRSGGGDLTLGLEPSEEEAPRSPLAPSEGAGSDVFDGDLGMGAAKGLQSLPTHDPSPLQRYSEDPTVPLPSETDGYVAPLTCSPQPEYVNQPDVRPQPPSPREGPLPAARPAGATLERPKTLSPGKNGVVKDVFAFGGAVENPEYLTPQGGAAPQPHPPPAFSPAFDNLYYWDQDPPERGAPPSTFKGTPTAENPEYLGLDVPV
The nature of test [3]: reduced viability of SK-BR-3 breast cancer cells – cell-based, 24 h, human, pilot screen (AID 572;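 active means viability at or below 10% of carrier control in both of two separate runs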;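 further: compound exposure lasted between 18 and 24 h rather than exactly 24 h; 100% = carrier-treated control wells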). Conditions: SK-BR-3 viability, CellTiter-Glo luminescence, at 10 µM, stronger effect = lower value. On the technique in general: In ATP-based viability assays light output follows the ATP content of the culture.
Test [4] is described as follows: HUVEC growth inhibition – cell-based, human, primary screen (AID 575;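 active means viability at or below 30% in both replicate assays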;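 further: 100% = median of untreated cell wells with 0.1% DMSO on each plate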). Particulars: HUVEC proliferation, CellTiter-Glo luminescence, 72 h; at 10 µM; stronger effect = lower value.
A short description of test [5]: H69AR cell proliferation blockers – human, duplicate replicates, primary screen (AID 580).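 Further: 100% = mean luminescence of untreated wells and 0% = no signal.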 Particulars: H69AR lung tumor cells viability, ATP luminescence, 72 h; at 10 µM; stronger effect = lower value.
Test [6] in a line: MRP1 drug-resistance reversers in H69AR cells – cell-based, doxorubicin co-treatment, pilot screen (AID 601;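 active means viability loss from added drug above about 55%, and viability with drug at most 40%, in both replicates, limit read from the data, passing the limit was not always enough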). Particulars: CellTiter-Glo, 72 h, at 10 µM; for differential viability (reversal): stronger effect = higher value.
Test [7] can be described thus: yeast transport mutant growth inhibition pilot in 384-well plates, post-Golgi transport modulator project (AID 636; in the data active means inhibition above about 31%). Conditions: absorbance 615 nm, about 18 h, stronger effect = higher value.
Test [8] in a line: growth suppression of yeast trafficking mutant, preliminary HTS, modulators of trafficking downstream of Golgi apparatus project, 1536-format plate, OD 615 nm (AID 637; in the data active means inhibition above about 30%). Conditions: yeast transport mutant growth, absorbance 615 nm, 18 h; stronger effect = higher value.
A short description of test [9]: S. cerevisiae growth inhibition in permissive medium (OD615), pilot counter-assay for S. cerevisiae lifespan shortening project, permissive growth control (AID 705;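 active means growth inhibition above 25% in both replicates, a cutoff set 3 SD above the mean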). Conditions: OD615, 24 h, at 10 µM, stronger effect = higher value.
A short description of test [10]: S. cerevisiae growth inhibition in restrictive medium, OD615, pilot screen, restrictive growth control, yeast lifespan reduction project (AID 706;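 active means growth inhibition above a set limit, 3 SD over mean compound inhibition, in both replicates, cut at about 43% in these data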;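 further: modified DeaD lifespan yeast strain shifted to restrictive glucose medium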). Particulars: OD615, 48 h, at 10 µM, stronger effect = higher value.
The nature of test [11]: doxorubicin toxicity protection in MRP-1 cells – H69AR cells, CellTiter-Glo, duplicate, MRP-1 activator project, pilot screen (AID 807;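 active means viability increase at or above a cutoff of the median across tested compounds plus 3 SD, cut at about 8.5% in these data, passing the limit was not always enough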;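 further: compound pretreatment 18-22 h then 72 h combined with doxorubicin; 0% = doxorubicin alone and 100% = vehicle without doxorubicin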). Conditions: H69AR viability with doxorubicin, CellTiter-Glo luminescence; at 10 µM; stronger effect = higher value.
Test [12] can be described thus: viability of HCT116 without oncogenic beta-catenin – human colon tumor cells, pilot screen (AID 823;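 active means cell viability at or below a set limit in both duplicate runs, the limit being the all-compound median minus 4 SD, cut at about 23% in these data, passing the limit was not always enough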;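 further: 0% = wells killed by 20 µM Hyamine and 100% = untreated DMSO cell wells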). Particulars: HCT116 beta-catenin knockout viability, CellTiter-Glo, 60 h; at 10 µM; stronger effect = lower value.
Test [13] is described as follows: viability of PTEN-null HCT116 cells – cell-based, HCT116 clonal line, CellTiter-Glo, pilot screen (AID 824;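 active means viability at or below 27.92% in each of two runs, the all-compound median minus 4 SD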;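 further: 0% = 20 µM Hyamine control and 100% = vehicle cell control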). Conditions: HCT116 PTEN-deleted viability, 60 h, at 10 µM, stronger effect = lower value.
Test [14] in a line: RAM pathway blockade in budding yeast – dse1pr::URA3 reporter, 5-FOA selection, pilot screen (AID 869;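 active means inhibition over a set limit, the all-compound mean plus 3 SD, in both replicate runs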;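 further: 0% = DMSO wells with no growth and 100% = 10 µM 1-NA-PP1 with full growth; RAM network block rescues cells from 5-FOA so hits raise OD615 growth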). Conditions: S. cerevisiae dse1pr::URA3 5-FOA growth, OD615, 2 d; at 10 µM; stronger effect = higher value; strain carries analog-sensitive mutant Cbk1 kinase.
Test [15] is described as follows: RAM signaling pathway blockade in yeast – S. cerevisiae, Pdr1DBD-CYC8 efflux-inhibited sensitized strain, primary screen (AID 1298;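 active means RAM network inhibition above 8.4% in each of two replicates, 3 SD over the compound average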;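 further: 0% = DMSO untreated cells without growth and 100% = 10 µM 1-NA-PP1 full growth; higher means more yeast growth rescued from 5-FOA killing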). Particulars: S. cerevisiae cbk1-as DSE1-URA3 strain, 5-FOA growth OD615, 2 d; at 50 µM; stronger effect = higher value.
The mark [16] stands for this setting: H69AR cells + 2 uM doxorubicin, measured here: viability with 2 uM doxorubicin, stronger effect = lower value.
Setting [17] is: H69AR cells, compound alone cytotoxicity.

Take `COc1ccc(-c2nc(CSCC(=O)N3CCN(c4cccc(C)c4)C(C)C3)c(C)o2)cc1OC` (stereo not given): the viability in [1] is 102%; in [3], 102% (inactive); in test [4] it was 54.6% (inactive); in test [5], 85.7% (inactive); in test [6] (setting [16]) it was 91.7%; in test [6] (setting [17]), 85.7%. The values for the viability in test [12] and in test [13] were 56.9% (inactive) and 56.4% (inactive), respectively. The Her2 level in test [2] is 67.5% (inactive). The differential viability (reversal) in test [6] (H69AR cells + 2 uM doxorubicin) was -5.97% (inactive). Moreover, the inhibition in test [7] is -2.27% (inactive); in test [8], 1.33% (inactive); in test [14], 1.96% (inactive). Also, the growth inhibition is -4.45% (inactive) in test [9] and 8.39% (inactive) in [10]. Moreover, in test [11], the viability increase is 0.02% (inactive). The RAM network inhibition in [15] was 7.25% (inactive).

Take `Cc1cc(NS(=O)(=O)c2ccccc2)no1`: the viability in [1] is 114%; in test [3] it was 114% (inactive); in test [4] it was 94.5% (inactive); in [5] it was 90.7% (inactive); in [6] (setting [16]), 91.7%; in [6] (setting [17]), 90.7%. In addition, the figures for the viability in test [12] and in test [13] were 99.9% (inactive) and 98.5% (inactive), respectively. Further, in [2], the Her2 level was 115% (inactive). Also, the differential viability (reversal) in test [6] (H69AR cells + 2 uM doxorubicin) was -1.04% (inactive). In addition, the values for the inhibition in test [7], in test [8] and in [14] were -5.33% (inactive), 2.83% (inactive) and 1.86% (inactive), respectively. Further, the growth inhibition in test [9] is -14.5% (inactive); in [10] it was -6.42% (inactive). Moreover, in test [11], the viability increase was 0.56% (inactive). Further, the RAM network inhibition in [15] is 5.41% (inactive).

As for `COc1ccc(NC(=O)CSc2nc3c(c(=O)n2-c2ccccc2OC)SCC3)cc1`, the viability in test [1] was 102%; in test [3] it was 102% (inactive); in [4], 87.4% (inactive); in test [5], 89.7% (inactive); in [6] (setting [16]) it was 95.4%; in test [6] (setting [17]), 89.7%. Further, the results for the viability in test [12] and in test [13] were 99% (inactive) and 98.9% (inactive), respectively. Besides, the Her2 level in [2] was 110% (inactive). In addition, in test [6] (H69AR cells + 2 uM doxorubicin), the differential viability (reversal) is -5.71% (inactive). Also, the inhibition in test [7] was -1.6% (inactive); in [8], -5.5% (inactive); in [14], 2.67% (inactive). For the same molecule, the values for the growth inhibition in [9] and in test [10] were 1.7% (inactive) and -1.84% (inactive), respectively. In test [11], the viability increase is -0.32% (inactive). Besides, the RAM network inhibition in test [15] is 3.97% (inactive).

Turning to `Cc1occc1C(=O)N1CCN(c2ncccn2)CC1`, the viability in test [1] is 87%; in test [3] it was 87% (inactive); in test [4], 99.6% (inactive); in test [5], 95.8% (inactive); in test [6] (setting [16]) it was 86.9%; in test [6] (setting [17]) it was 95.8%. Moreover, the viability is 101% (inactive) in test [12] and 91.9% (inactive) in [13]. In addition, in test [2], the Her2 level is 118% (inactive). In addition, the differential viability (reversal) in test [6] (H69AR cells + 2 uM doxorubicin) was 8.91% (inactive). The results for the inhibition in [7], in [8] and in test [14] were 2.56% (inactive), -5.83% (inactive) and 1.98% (inactive), respectively. Moreover, the growth inhibition in test [9] is -15.2% (inactive); in [10] it was -1.04% (inactive). For the same molecule, the viability increase in [11] is -0.73% (inactive). Besides, the RAM network inhibition in [15] is 1.89% (inactive).

For the molecule `COC(=O)CN(c1ccc(OC)cc1)S(=O)(=O)c1ccc(OC)c(OC)c1`, the viability in test [1] is 89.5%; in test [3] it was 89.5% (inactive); in test [4], 96.5% (inactive); in test [5], 88.1% (inactive); in test [6] (setting [16]) it was 85.3%; in test [6] (setting [17]), 88.1%. Also, the viability in test [12] is 98.5% (inactive); in test [13] it was 99.5% (inactive). The Her2 level in test [2] is 91% (inactive). Further, the differential viability (reversal) in [6] (H69AR cells + 2 uM doxorubicin) was 2.77% (inactive). For the same molecule, the inhibition is -0.78% (inactive) in test [7], -2.3% (inactive) in [8] and 1.75% (inactive) in [14]. Moreover, the growth inhibition in [9] was -13.7% (inactive); in test [10] it was -17% (inactive). For the same molecule, the viability increase in test [11] was -1.06% (inactive). In test [15], the RAM network inhibition is 4.96% (inactive).

A word on the viability: it is a read-out of living cells in per cent, often relative to untreated cells. By inhibition is commonly meant the drop in the measured response relative to a control, in per cent.
